Compound activity: PubChem, several laboratories
Sampled rows, rich in hits. Any-hit rate of the full collection: about 1.9%.
A1 inh – inhibitors of the anti-apoptotic protein A1, read as caspase activation | MEF A1-2A-BIM cells, Caspase-Glo 3/7 luminescence, 3 h; percent of clofoctol response, vehicle zero | caspase activation, % (concentration not given with the values) | 0.066% of 330,000 active;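 active = over half of replicate activation scores above 10%, or exactly half above 10 with the replicate mean above 10; inconclusive = replicate mean below 10 yet half the replicates above 10; inactive = over half of replicates below 10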
Neddyl block – blocks human cullin neddylation; P61081+Q13564; TR-FRET cullin neddylation, biochemical; 0.58% of 360,000 active; inhibition, % at 25 µM; AID 651699; in the data active = inhibition above about 36%
Vif inh – HIV Vif inhibition; HEK293T cells, Vif self-association by quenched fluorescence, imaging, 24 h; inhibition, % at 7.49 µM; 0.35% of 340,000 active; AID 602346; in the data active = inhibition above about 50%, passing the limit was not always enough; inconclusive = no clear call, values can overlap the other calls; inactive = below about 31%
INS-1E GSIS act – primary screen for activators of insulin secretion dependent on glucose, INS-1E cells, GLuc reporter luminescence; INS-1E GLuc reporter insulin secretion, 2-3 h; activation, % at 16.6 µM; 0.61% of 370,000 active;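 active = lowest replicate activation of at least 40%, so every replicate reaches that level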;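 note: 0% = median of neutral control wells and 100% = median of IBMX positive control wells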
dFosB act-1 – activators of mouse delta FosB homodimer; 0.99% of 340,000 active; purified delta FosB, TAMRA-CDK5 oligo fluorescence polarization; percent of positive-control signal above neutral wells; activation, % at 25 µM;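 active = mean activation above about 17%, with every replicate also reaching it, limit read from the data, passing the limit was not always enough; inconclusive = only one of the two conditions met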
Target sequence (P13346 whole entry, looked up): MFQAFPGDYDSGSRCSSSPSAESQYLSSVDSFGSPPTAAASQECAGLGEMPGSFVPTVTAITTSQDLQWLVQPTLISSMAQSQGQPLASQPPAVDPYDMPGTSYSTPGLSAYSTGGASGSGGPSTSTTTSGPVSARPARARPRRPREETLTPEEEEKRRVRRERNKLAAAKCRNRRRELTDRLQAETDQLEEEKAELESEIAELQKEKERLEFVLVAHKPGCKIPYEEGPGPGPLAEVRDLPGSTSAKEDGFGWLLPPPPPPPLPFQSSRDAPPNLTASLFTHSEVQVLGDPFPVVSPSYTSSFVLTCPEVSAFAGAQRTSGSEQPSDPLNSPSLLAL
dFosB act-2 – activators of mouse delta FosB homodimer DNA binding; shares compounds with dFosB act-1; purified delta FosB, TAMRA-CDK5 oligo fluorescence polarization; normalised: neutral wells 0, positive control 100; activation, % at 24.9 µM; 2,400 tested, under 10 active; AID 588690;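 active = highest replicate activation at or above 34% and every replicate reaching that threshold; inconclusive = meets only one of the two criteria; inactive = meets neither criterion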;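 note: higher polarization means more probe DNA bound by delta FosB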
Numbers without * were called inactive.

COC(=O)c1ccccc1NC(=O)CSc1nnnn1-c1ccc(C)cc1C was read as A1 inh 0, Neddyl block 3, Vif inh -10, dFosB act-1 31* and dFosB act-2 1.
Cc1ccc(S(=O)(=O)NNC(=O)c2c(O)c3ccccc3[nH]c2=O)cc1 was read as A1 inh -2, Neddyl block -4, dFosB act-1 21* and dFosB act-2 1.
For CCOC(=O)Nc1ccc2c(c1)N(C(=O)CN)c1ccccc1CC2 the results were A1 inh 0, Neddyl block -7, Vif inh -8, INS-1E GSIS act 7, dFosB act-1 30* and dFosB act-2 -1.
CN1CCN(c2ccc(-c3cccc(NC(=O)COc4ccc(Cl)cc4Cl)c3)nn2)CC1 was read as A1 inh -12, Neddyl block -44, Vif inh -9, INS-1E GSIS act 5, dFosB act-1 28* and dFosB act-2 1.
For Cc1ccc(S(=O)(=O)NCC[C@H]2CC[C@H](NC(=O)Nc3cccc(F)c3)[C@H](CO)O2)cc1 the results were INS-1E GSIS act -15.
Screening O=C(Cn1c(=O)oc2ccccc21)Nc1ccc(S(=O)(=O)N2CCCCC2)cc1 returned A1 inh 1, Neddyl block -4, Vif inh -7, dFosB act-1 60* and dFosB act-2 5.
`COCC(=O)N1CC(=O)N2[C@@H](CO)[C@@H](c3ccc(C#Cc4cccc(OC)c4)cc3)[C@@H]2C1` gave INS-1E GSIS act 8.
Screening CCN(CC)CCNC(=S)Nc1ccc2nc(N3CCOCC3)cc(C)c2c1 returned A1 inh 0, Neddyl block 32, Vif inh 11, INS-1E GSIS act 21 and dFosB act-1 -12.
For COc1ccc(OC)c(-c2nnc3n2N=C(c2ccc(OC(F)F)c(OCC4CC4)c2)CS3)c1 the results were A1 inh -2, Neddyl block -10, Vif inh 20, INS-1E GSIS act -1 and dFosB act-1 -6.
Screening COc1ccccc1CC(=O)Nc1ccc([N+](=O)[O-])cc1O returned A1 inh 0, Neddyl block -39, Vif inh 3, INS-1E GSIS act -1, dFosB act-1 24* and dFosB act-2 -6.
For O=C(O)C[C@H]1C[C@@H]2c3cc(NC(=O)Nc4ccccc4F)ccc3O[C@@H]2[C@@H](CO)O1 the results were INS-1E GSIS act -5.
`CCc1ccc(NC(=O)CSc2nnnn2C)cc1` gave A1 inh -3, Neddyl block -3, Vif inh -3, INS-1E GSIS act 1 and dFosB act-1 -9.
`O=C(Nc1cccc(NC(=O)c2ccco2)c1)c1ccc([N+](=O)[O-])cc1` gave A1 inh -1, Neddyl block -29, Vif inh -1, INS-1E GSIS act -2, dFosB act-1 20* and dFosB act-2 4.
For CO[C@H]1CN(C)C(=O)c2ccc(NS(=O)(=O)c3cn(C)cn3)cc2OC[C@H](C)N(CC2CC2)C[C@@H]1C the results were INS-1E GSIS act 5.
Screening Oc1ccc(Nc2nc(NCC3CCCO3)c3ccccc3n2)cc1 (stereo not drawn) returned Neddyl block 5, Vif inh 5 and dFosB act-1 15.
`COc1ccc(NC(=O)Nc2cccc3c2O[C@H](CN(C)Cc2ccccc2)[C@H](C)CN([C@H](C)CO)C3=O)cc1` gave INS-1E GSIS act 0.
For CC(=O)Nc1ccc(NC(=O)CSc2nnc(NC(=O)C3CC3)s2)cc1 the results were A1 inh 0, Neddyl block -11, Vif inh -3, INS-1E GSIS act 8, dFosB act-1 28* and dFosB act-2 -1.
CO[C@H]1CN(C)C(=O)c2ccc(NC(C)=O)cc2OC[C@H](C)N(Cc2ccccc2C(=O)O)C[C@@H]1C was read as INS-1E GSIS act -4.
NC(=O)C1(N2CCCCC2)CCN(S(=O)(=O)c2ccccc2)CC1 was read as A1 inh 2, Neddyl block -8, Vif inh 6, INS-1E GSIS act 0 and dFosB act-1 0.
For COc1ccc(C(=O)NCC(=O)Nc2ccc(-c3ccccc3)cc2)cc1 the results were A1 inh -1, Neddyl block 5, Vif inh -18, INS-1E GSIS act 11, dFosB act-1 38* and dFosB act-2 -1.
`COc1ccc(NC(=O)CN(C)C(=O)CNC(=O)c2sc3ccccc3c2Cl)cc1` gave A1 inh -2, Neddyl block -112, Vif inh 0, INS-1E GSIS act -34 and dFosB act-1 -10.
Screening NC(CO)c1csc(Nc2ccc(C(F)(F)F)cn2)n1 (stereo not drawn) returned Neddyl block 10, Vif inh -6 and INS-1E GSIS act 0.
`COc1ccc(C(=O)Nc2nnc(SCC(=O)NCc3ccco3)s2)cc1OC` gave A1 inh -1, Neddyl block -46, Vif inh 4, INS-1E GSIS act 6, dFosB act-1 26* and dFosB act-2 2.
CCOC(=O)c1c(C)[nH]c(C(=O)OCC(=O)Nc2ccccc2)c1C was read as A1 inh 1, Neddyl block 2, Vif inh -2, INS-1E GSIS act -42, dFosB act-1 27* and dFosB act-2 -1.
`O=C1/C(=C/c2cccc([N+](=O)[O-])c2)CSc2ccc(Cl)cc21` gave A1 inh 0, Neddyl block -21, Vif inh 2, INS-1E GSIS act -2 and dFosB act-1 -1.
For O=C(Nc1nc(-c2ccccc2)cs1)c1ccc2c(=O)n3c(nc2c1)CCCCC3 the results were A1 inh 0, Neddyl block 31, Vif inh -1, INS-1E GSIS act 4, dFosB act-1 18* and dFosB act-2 5.
Screening CCOC(=O)/C(C#N)=C/c1ccc(OC)c(OC)c1 returned A1 inh 0, Neddyl block -10, Vif inh 5 and dFosB act-1 -9.
